One test relates to IL-6-GFP PC-9GR. The test can be described thus: cell viability (CCK-8 OD) relative to DMSO control (fraction of control); higher = more viable cells. The following applies: compound concentration: 10 uM; treatment time: 48 h. An outline of the steps: (§1)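 PC-9 and PC-9GR lung cancer cells carrying a lentiviral construct that overexpresses IL-6-GFP were seeded in 96-well plates at 3000 cells/well. Every compound in a purchased 510-compound library was applied at a final 10 μM for 48 h, and a parallel set of plates was kept for GFP imaging. Cell viability was read by CCK-8 absorbance, taking each well's optical density as a ratio to the vehicle control well. Two independent replicates were run.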

The test system of a further test is IL-6-GFP PC-9. Described as above. The note with it: compound concentration: 10 uM; treatment time: 48 h. An outline of the steps:
as §1

The values that follow come from the supplement of paper PMC8866396.

± gives the standard deviation of the averaged measurements.

For the compound `CC(=O)OCC(=O)C1(O)C(C)CC2C3CCC4=CC(=O)C=CC4(C)C3(F)C(O)CC21C` (stereo not drawn) [Dexamethasone Acetate], the results for the cell viability in the test with IL-6-GFP PC-9GR and in the test on IL-6-GFP PC-9 were 0.9 ± 0.23 and 0.945 ± 0.21, respectively.

Take `COc1cc(N2CCC(N3CCN(C)CC3)CC2)ccc1Nc1ncc(Cl)c(Nc2ccccc2P(C)(C)=O)n1`: the cell viability was 0.688 ± 0.15 in the test on IL-6-GFP PC-9GR and 0.41 ± 0.083 with IL-6-GFP PC-9.

As for `CCC1(O)C(=O)OCc2c1cc1n(c2=O)Cc2cc3cc(O)ccc3nc2-1` (stereo not drawn) [Hydroxy Camptothecine], the figures for the cell viability in the test on IL-6-GFP PC-9GR and in the test on IL-6-GFP PC-9 were 0.38 ± 0.2 and 0.404 ± 0.042, respectively.

As to `Cc1cnc(C(=O)NC2CCCCC/C=C\C3CC3(C(=O)NS(=O)(=O)C3CC3)NC(=O)C3CC(Oc4nc5ccccc5c5ccccc45)CN3C2=O)cn1` (stereo not drawn) [Paritaprevir (ABT-450)], the cell viability in the test with IL-6-GFP PC-9GR was 0.779 ± 0.2; in the test with IL-6-GFP PC-9, 0.874 ± 0.28.

Consider `O=S1(=O)CCN(CN2CCS(=O)(=O)NC2)CN1` [Taurolidine], for which the results for the cell viability in the test on IL-6-GFP PC-9GR and with IL-6-GFP PC-9 were 1.22 ± 0.27 and 1.234 ± 0.011, respectively.

As for `CC(C)C(=O)OCC(=O)C12OC(C3CCCCC3)OC1CC1C3CCC4=CC(=O)C=CC4(C)C3C(O)CC12C` (stereo not drawn) [Ciclesonide], the values for the cell viability in the test on IL-6-GFP PC-9GR and in the test with IL-6-GFP PC-9 were 0.855 ± 0.11 and 0.894 ± 0.16, respectively.

On to `CCCCC1C(=O)N(c2ccccc2)N(c2ccccc2)C1=O` [Phenylbutazone], for which the cell viability stood at 1.34 ± 0.094 in the test with IL-6-GFP PC-9GR and 1.25 ± 0.053 in the test with IL-6-GFP PC-9.

With `CC(C)=CCOc1ccc(/C=C/C(=O)c2ccc(OCC=C(C)C)cc2OCC(=O)O)cc1` [Sofalcone], the cell viability with IL-6-GFP PC-9GR worked out at 0.969 ± 0.2; in the test with IL-6-GFP PC-9, 1.01 ± 0.23.

As to `CCOc1ccc(Cc2cc(C34OCC(CO)(O3)C(O)C(O)C4O)ccc2Cl)cc1` (stereo not drawn) [Ertugliflozin], the cell viability is 1.43 ± 0.46 in the test with IL-6-GFP PC-9GR and 0.987 ± 0.16 in the test with IL-6-GFP PC-9.

`CC(N)c1ccc(C(=O)Nc2ccnc3[nH]ccc23)cc1.Cl.Cl` (stereo not drawn): the cell viability turned out to be 0.973 ± 0.42 with IL-6-GFP PC-9GR and 0.74 ± 0.23 in the test on IL-6-GFP PC-9.

`Cc1nnc(C(C)C)n1C1CC2CCC(C1)N2CCC(NC(=O)C1CCC(F)(F)CC1)c1ccccc1` (stereo not drawn) [Maraviroc]: the cell viability in the test with IL-6-GFP PC-9GR came to 1.3 ± 0.033; in the test on IL-6-GFP PC-9, 0.945 ± 0.17.

On to `COc1nc(N)nc2c1ncn2C1OC(CO)C(O)C1O` (stereo not drawn) [Nelarabine], for which the cell viability in the test with IL-6-GFP PC-9GR was determined as 1.12 ± 0.017; with IL-6-GFP PC-9 it was 0.758 ± 0.029.

As for `COc1cc2nccc(Oc3ccc(NC(=O)NC4CC4)c(Cl)c3)c2cc1C(N)=O.CS(=O)(=O)O` [lenvatinib Mesylate], the cell viability with IL-6-GFP PC-9GR is 1.15 ± 0.17; in the test on IL-6-GFP PC-9, 0.265 ± 0.16.

For `COC(=O)CC(O)(CCCC(C)(C)O)C(=O)OC1C(OC)=CC23CCCN2CCc2cc4c(cc2C13)OCO4` (stereo not drawn) [Homoharringtonine], the values for the cell viability in the test with IL-6-GFP PC-9GR and in the test on IL-6-GFP PC-9 were 0.275 ± 0.17 and 0.358 ± 0.042, respectively.

`CC1(C)CCC(C)(C)c2cc(NC(=O)c3ccc(C(=O)O)cc3)ccc21` [Tamibarotene]: the cell viability with IL-6-GFP PC-9GR stood at 1.55 ± 0.76; in the test on IL-6-GFP PC-9, 1.28 ± 0.11.

`Cc1c(N)c(=O)n(-c2ccccc2)n1C` [4-Aminoantipyrine]: the cell viability in the test with IL-6-GFP PC-9GR stood at 0.98 ± 0.13; with IL-6-GFP PC-9, 1.212 ± 0.0049.

For `CCOC(=O)N1CCC(=C2c3ccc(Cl)cc3CCc3cccnc32)CC1` [Loratadine], the cell viability in the test with IL-6-GFP PC-9GR is 1.12 ± 0.032; in the test on IL-6-GFP PC-9, 0.934 ± 0.18.

In the case of `CC(C)Cc1ccc(C(C)C(=O)O)cc1.NCCCCC(N)C(=O)O` (stereo not drawn) [Ibuprofen Lysine], the cell viability in the test on IL-6-GFP PC-9GR amounted to 1.28 ± 0.21; in the test with IL-6-GFP PC-9 it was 1.25 ± 0.29.

With `CN1CCC(=C2c3ccccc3C=Cc3ccccc32)CC1.Cl` [Cyproheptadine hydrochloride], the cell viability in the test on IL-6-GFP PC-9GR amounted to 0.784 ± 0.082; with IL-6-GFP PC-9, 1.07 ± 0.17.

On to `Cc1nc2ccc(CN(C)c3ccc(C(=O)NC(CCC(=O)O)C(=O)O)s3)cc2c(=O)[nH]1` (stereo not drawn) [Raltitrexed], for which the figures for the cell viability in the test on IL-6-GFP PC-9GR and with IL-6-GFP PC-9 were 0.5349 ± 0.0032 and 0.506 ± 0.17, respectively.

`CC1CCN(C(=O)CC#N)CC1N(C)c1ncnc2[nH]ccc12.O=C(O)CC(O)(CC(=O)O)C(=O)O` (stereo not drawn): the results for the cell viability with IL-6-GFP PC-9GR and in the test with IL-6-GFP PC-9 were 1.2 ± 0.23 and 1.26 ± 0.04, respectively.

Turning to `CC1CC2C3CCC4=CC(=O)C=CC4(C)C3C(=O)CC2(C)C1(O)C(=O)CO` (stereo not drawn) [Meprednisone], the cell viability in the test with IL-6-GFP PC-9GR worked out at 1.25 ± 0.14; with IL-6-GFP PC-9, 1.46 ± 0.35.

`CCC(=O)OC1(C(=O)CCl)C(C)CC2C3CC(F)C4=CC(=O)C=CC4(C)C3(F)C(O)CC21C` (stereo not drawn) [Halobetasol Propionate]: the figures for the cell viability in the test with IL-6-GFP PC-9GR and in the test on IL-6-GFP PC-9 were 0.859 ± 0.011 and 1.05 ± 0.29, respectively.

`CCc1nc(C(N)=O)c(Nc2ccc(N3CCC(N4CCN(C)CC4)CC3)c(OC)c2)nc1NC1CCOCC1` [Gilteritinib (ASP2215)]: the values for the cell viability in the test on IL-6-GFP PC-9GR and in the test on IL-6-GFP PC-9 were 0.333 ± 0.021 and 0.315 ± 0.11, respectively.

Regarding `CC(C)(C)c1nc(-c2cccc(NS(=O)(=O)c3c(F)cccc3F)c2F)c(-c2ccnc(N)n2)s1.CS(=O)(=O)O` [Dabrafenib Mesylate], the cell viability turned out to be 0.922 ± 0.18 in the test on IL-6-GFP PC-9GR and 0.921 ± 0.19 in the test on IL-6-GFP PC-9.

`Cc1ccc(-c2cc(C(F)(F)F)nn2-c2ccc(S(N)(=O)=O)cc2)cc1` [Celecoxib]: the cell viability in the test with IL-6-GFP PC-9GR came out at 1.13 ± 0.057; in the test on IL-6-GFP PC-9 it was 1.09 ± 0.051.

For `CCc1cc2c(cc1N1CCC(N3CCOCC3)CC1)C(C)(C)c1[nH]c3cc(C#N)ccc3c1C2=O`, the values for the cell viability with IL-6-GFP PC-9GR and in the test on IL-6-GFP PC-9 were 0.732 ± 0.081 and 0.584 ± 0.18, respectively.

Consider `CC(OCC1(c2ccccc2)CCC2(CCC(=O)N2)CN1)c1cc(C(F)(F)F)cc(C(F)(F)F)c1` (stereo not drawn) [Rolapitant], for which the values for the cell viability in the test with IL-6-GFP PC-9GR and with IL-6-GFP PC-9 were 0.76 ± 0.035 and 0.853 ± 0.26, respectively.

On to `COc1cc2nccc(Oc3ccc(NC(=O)NC4CC4)c(Cl)c3)c2cc1C(N)=O` [Lenvatinib (E7080)], for which the cell viability in the test on IL-6-GFP PC-9GR was 1.11 ± 0.064; in the test on IL-6-GFP PC-9 it was 0.9 ± 0.081.
